Results on 14 molecules are retold here after PubChem BioAssay (NCI).

Test systems include HCT-15 colon; HT29 colon; SNB-75 CNS; SNB-19 CNS; U251 CNS; PC-3 prostate; SK-MEL-5 melanoma; UACC-62 melanoma; LOX IMVI melanoma.
Holding throughout (assay): NCI-60 one-dose screen, 48 h (100 = growth as untreated, 0 = no growth, -100 = all killed)
Holding throughout (details): 10 µM unless noted

The panel holds about 83,000 compounds, 20% with a hit somewhere; the sample as a whole holds those more often.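 Negative percent growth values reflect cell death: -40 means 40% of the cells present at the start died, and -100 means all died.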 Values without a mark were called inactive. Active and inactive are the calls of the source. How the source made its calls: active means growth percent below 10; inactive means the rest.

As to `Cc1c(-c2ccc(-c3ccccc3F)cc2)nc2ccc(F)cc2c1C(=O)O`, the growth was 29% in the assay with HCT-15 colon; 28.3% in the assay on HT29 colon; 60.9% with SNB-75 CNS; 41% with SNB-19 CNS; 31.9% with U251 CNS; 33.2% in the assay on PC-3 prostate. The growth with SK-MEL-5 melanoma was 40.4%; in the assay with UACC-62 melanoma, 39.5%; in the assay on LOX IMVI melanoma it was 9.11% (active).
On to `CN(C)c1ccc(/C=C(\C#N)c2nc3ccccc3n2C)cc1`, for which the growth in the assay with HCT-15 colon was 28.5%; in the assay on HT29 colon it was 13.7%; in the assay on SNB-75 CNS, 7.56% (active); in the assay on SNB-19 CNS, 68.6%; with U251 CNS it was 30.3%; in the assay with PC-3 prostate it was 35.7%. Also, the growth with SK-MEL-5 melanoma was 14.5%; in the assay with UACC-62 melanoma it was 35%; in the assay with LOX IMVI melanoma, 46.2%.
In the case of `FC(F)(F)c1ccc(/C=N/Nc2nnc3n2N=C(c2ccc(Cl)cc2)CS3)cc1`, the growth in the assay with HCT-15 colon was 79.9%; with HT29 colon it was 70.1%; in the assay with SNB-75 CNS, -24.9% (active); in the assay with SNB-19 CNS it was 20.3%; in the assay on U251 CNS, 60.4%; in the assay on PC-3 prostate, 53.1%. Also, the growth is 76.4% in the assay on SK-MEL-5 melanoma, 55.1% in the assay on UACC-62 melanoma and 82.8% in the assay with LOX IMVI melanoma.
In the case of `O=C(/C=C/c1cccc([N+](=O)[O-])c1)c1ccc(Nc2nc(N3CCCCC3)nc(N3CCCCC3)n2)cc1`, the growth was 87.6% with HCT-15 colon; 88.6% with HT29 colon; 101% in the assay with SNB-75 CNS; 100% in the assay on SNB-19 CNS; 95.2% in the assay on U251 CNS; 89.3% in the assay with PC-3 prostate. Moreover, the growth is 97.6% in the assay with SK-MEL-5 melanoma, 91% with UACC-62 melanoma and 92.9% with LOX IMVI melanoma.
On to `COc1cccc(CC(C)=C(c2ccc(OCCCN(C)C)cc2)c2ccc(OCCCN(C)C)cc2)c1`, for which the growth in the assay on HCT-15 colon is -78.4% (active); in the assay with HT29 colon, -81.5% (active); in the assay on SNB-75 CNS it was -94.9% (active); in the assay on SNB-19 CNS it was -72.1% (active); in the assay on U251 CNS, -94.8% (active); with PC-3 prostate, -89.4% (active). Also, the values for the growth with SK-MEL-5 melanoma, with UACC-62 melanoma and in the assay with LOX IMVI melanoma were -95.3% (active), -84.7% (active) and -79.6% (active), respectively.
As for `Cc1[nH]nc2ccc3nc(-c4ccc5[nH]ncc5c4)c4c(c3c12)CCCC4`, the growth is 16.2% in the assay on HCT-15 colon; 22.1% with HT29 colon; 6.45% (active) in the assay with SNB-75 CNS; 35.8% in the assay on SNB-19 CNS; 26.4% in the assay on U251 CNS; 26.5% in the assay with PC-3 prostate. The growth with SK-MEL-5 melanoma is 10.4%; in the assay with UACC-62 melanoma it was 10.1%; with LOX IMVI melanoma, 29.6%.
For `COc1ccc2[nH]c(C(=O)OCc3ccc4cccc(O)c4n3)cc2c1`, the growth in the assay on HCT-15 colon was -43.8% (active); in the assay on HT29 colon, -73.1% (active); in the assay on SNB-75 CNS it was -29.1% (active); in the assay on SNB-19 CNS, 50.8%; with U251 CNS, 22.1%; with PC-3 prostate, -55.7% (active). Besides, the growth is -56.9% (active) in the assay with SK-MEL-5 melanoma, -81% (active) with UACC-62 melanoma and -89.1% (active) in the assay with LOX IMVI melanoma.
Consider `C=C(C)C1CCC2(C(=O)O)CCC3(C)C(CCC4C5(C)CCC(O)C(C)(C)C5CCC43C)C12` (stereo unspecified), for which the growth is 26.9% with HCT-15 colon; -9.19% (active) in the assay on HT29 colon; -24.8% (active) with SNB-75 CNS; 9.23% (active) in the assay with SNB-19 CNS; -45.3% (active) in the assay on U251 CNS; 8.63% (active) with PC-3 prostate. The growth was -75.8% (active) in the assay on SK-MEL-5 melanoma, 50.5% in the assay on UACC-62 melanoma and 8.78% (active) in the assay with LOX IMVI melanoma.
On to `CN1CCN(Cc2ccc(NC(=O)c3cncc(C#Cc4cnc5cccnn45)c3)cc2C(F)(F)F)CC1`, for which the growth in the assay with HCT-15 colon was 5.63% (active); with HT29 colon, 1.67% (active); with SNB-75 CNS, -68.8% (active); with SNB-19 CNS it was 9.4% (active); in the assay with U251 CNS, 5.83% (active); in the assay on PC-3 prostate, 5.62% (active). Also, the growth was 1.22% (active) in the assay on SK-MEL-5 melanoma, 10% with UACC-62 melanoma and -16.2% (active) with LOX IMVI melanoma.
Regarding `CC(C)c1ccc(Cn2ccc3c4c(N)nc(NC5CC5)nc4ccc32)cc1`, the growth in the assay on HCT-15 colon is -80.6% (active); in the assay with HT29 colon, -76.2% (active); in the assay with SNB-75 CNS, -94.4% (active); in the assay with SNB-19 CNS, -85.1% (active); in the assay with U251 CNS it was -95.1% (active); in the assay on PC-3 prostate it was -82% (active). The growth was -96.1% (active) in the assay with SK-MEL-5 melanoma, -93.1% (active) in the assay on UACC-62 melanoma and -90.2% (active) with LOX IMVI melanoma.
On to `COc1cccc2nc(Nc3cccc(NC(=O)c4cc(N5CCOCC5)cc(C(F)(F)F)c4)c3)ccc12`, for which the growth in the assay with HCT-15 colon is 48.2%; in the assay on HT29 colon it was 43.4%; in the assay on SNB-75 CNS, 50.1%; with SNB-19 CNS, 74.6%; in the assay on U251 CNS it was 50.6%; with PC-3 prostate, 36.8%. For the same molecule, the growth in the assay with SK-MEL-5 melanoma is 42.7%; with UACC-62 melanoma it was 71.4%; with LOX IMVI melanoma it was 56%.
Turning to `COc1ccc(-c2oc(=O)ccc2-c2cc(OC)c(OC)c(OC)c2)cc1F`, the growth is 68.2% in the assay on HCT-15 colon; 44.4% in the assay with HT29 colon; 106% with SNB-75 CNS; 92.1% in the assay with SNB-19 CNS; 81.9% in the assay on U251 CNS; 66.4% in the assay on PC-3 prostate. Also, the growth in the assay on SK-MEL-5 melanoma is 66.5%; with UACC-62 melanoma, 53.6%; in the assay with LOX IMVI melanoma, 67.4%.
As for `COc1cc(CN2CCO[C@H](COc3cccc(F)c3)C2)ccc1Cl`, the growth in the assay with HCT-15 colon is 26.3%; with HT29 colon, 42.6%; in the assay on SNB-75 CNS, 45%; in the assay with SNB-19 CNS, 29.8%; in the assay on U251 CNS it was 27.5%; in the assay with PC-3 prostate it was 27.8%. Besides, the results for the growth with SK-MEL-5 melanoma, in the assay with UACC-62 melanoma and in the assay on LOX IMVI melanoma were 37.7%, 44.7% and 50.7%, respectively.
In the case of `COc1c(B(O)O)cccc1-c1nc2ccc3[nH]ncc3c2c2c1CCCC2`, the growth is 25.4% in the assay on HCT-15 colon; 37.9% in the assay on HT29 colon; -2.29% (active) in the assay with SNB-75 CNS; 12.5% in the assay with SNB-19 CNS; 13.2% in the assay on U251 CNS; 18.4% with PC-3 prostate. The growth in the assay with SK-MEL-5 melanoma was 42.3%; in the assay on UACC-62 melanoma, 26.6%; in the assay on LOX IMVI melanoma it was -15.4% (active).
